High-throughput results deposited in PubChem BioAssay by National Center for Advancing Translational Sciences (NCATS).
Compounds with a hit are over-represented: about 1.7% of the library has one in this group of screens.
IkB sig inh – suppresses IkB signaling in ABC-DLBCL reporter cells. ABC-DLBCL IkBa-CBG/CBR dual luciferase ratio, 4 h; response scale: scaled: untreated 0%, proteasome inhibitor 100%. Potency, µM (doses to about 57.1 µM), without a hit: at the top dose IkBa stabilization activation. 110,000 tested, 0.04% active; active = well fitted curve in the direction sought with a large enough effect in the signal ratio, not every such curve was filed as active; inconclusive = small, poorly fitted or top-dose-only effect, or a change in a side signal; the % refers to the signal ratio;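 note: the direction sought is a rising ratio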
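Luminescence ratio of IκBα-fused green versus native red beetle luciferase in OCI-Ly3 cells, 4 h post-doxycycline with compound; red signal alone, scaled from basal (0%) to zero light (-100%), flagged nonspecific or cytotoxic effects.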
Peg3 imprint – induces erasure of genomic imprints in mouse ES cells; mouse ES Peg3-LacZ reporter, beta-gal luminescence, 40 h; 110,000 tested, 0.02% active; Potency, µM (doses to about 60.7 µM), without a hit: at the top dose activity change, positive = activation, hits mostly activators
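Each well holds 300 Peg3LacZ-Neo (maternal) female ES cells incubated 40 h at 37C, 5% CO2. LacZ is measured by BetaGlo luminescence, with AC50 and maximum efficacy derived from dose-response curves.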
p53ts 39C kill – kills p53ts cells at the nonpermissive temperature; Potency, µM (doses to about 46.1 µM), for inactives: top-dose activity change, negative = cell killing, actives largely listed as cytotoxic; H1299-p53A138V viability at 39C, ATP luminescence, 24 h; 130,000 tested, 1.5% active; note: % is set by controls: 0 for no effect and ±100 for the full control effect; nearly all actives have a fitted effect of over 55% in size
p53ts 32C tox – cytotoxicity in p53ts cells at permissive temperature; H1299-p53A138V at 32C, ATP luminescence viability, 24 h; Potency, µM (top dose mostly 46.1 µM), for the others: top-dose activity change, negative = cytotoxicity, actives largely listed as cytotoxic; 130,000 tested, 0.93% active;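 note: 0% = DMSO and -100% = full killing by reference compound; nearly all actives have a fitted effect of over 55% in size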
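Cells: H1299 p53ts (A138V), 600/well, pre-incubated 16–30 h at 37C. Cpd up to 46 uM, 24 h, 32C. Readout: ATPlite luminescence, 20 min RT. Normalization: DMSO vs tamoxifen 100 uM. AC50 by Hill equation.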
Numbers without * were called inactive; ? = inconclusive; · = no result shown; ! = not active in a repeat; [ ] = dose if it differs, or a comment. Unless noted, calls come from the whole dose curve; as a rule, active = well fitted curve in the direction sought with a large enough effect; inconclusive = small, poorly fitted or top-dose-only effect, or another doubt; inactive = no such curve, though single readings can be large; an effect the other way counts as inactive or inconclusive. Potency is the fitted concentration of half-maximal effect.

SMILES	IkB sig inh	Peg3 imprint	p53ts 39C kill	p53ts 32C tox
CCCN1CCN(CCCNC(=O)C2CCCN(c3nc4ccc(OCC)cc4s3)C2)CC1 (centres undefined)	?	-22%	?	?
CCS(=O)(=O)Nc1cc(-c2cn3ccc(C)cc3n2)ccc1C	-1%	-11%[10.9 µM]	13µM*	?
Cc1c(C(=O)NCCc2ccc(Cl)cc2)sc2nc3n(c(=O)c12)CCCC3	3%	-18%[10.9 µM]	-4%	3%
Cc1ccccc1N1C(=O)c2ccccc2NC1c1ccncc1 (centres undefined)	·	·	4%	5%
O=C(Cc1ccc(NC(=O)N2CCCCc3ccccc32)cc1)NCc1cccc(Br)c1	?	-10%[10.9 µM]	-8%	2%
CCOC(=O)NC(=O)CSc1nc(C)cc(C)c1C#N	-2%	·	6.3µM*	5µM*
CC1=C(\C=C/C(C)=C/C=C\C(C)=C\C(=O)Nc2ccc(O)cc2)C(C)(C)CCC1	19%	·	·	·
N#CC(Cc1ccc(O)c(O)c1)C(=O)N1CCc2ccccc21 (centres undefined)	·	-26%	·	·
CCOC(=O)c1ccc(NC(=O)CC2NCCNC2=O)cc1 (centres undefined)	-2%	-4%[10.9 µM]	-6%	-4%
CC(C)N(Cc1ccccc1)C(=O)COC(=O)c1ccc2c(c1)OCCO2	1%	-12%	-9%	5%
O=C(Nc1ccc2c(c1)OCCO2)c1ccccc1F	?	-89%	7.9µM*	5µM*
Cc1nc2nc(CNC(=O)c3cccc(F)c3)nn2c(C)c1CCC(=O)Nc1ccc(F)cc1	3%	6%[10.9 µM]	7%	0%
COc1ccc(CCN2CCC(Nc3nc4ccccc4n3Cc3ccc(F)cc3)CC2)cc1	5%[25.6 µM]	-42%	13µM*!	-15%
Clc1ccccc1-c1nccc(NCCN2CCOCC2)n1	0%[11.4 µM]	-13%	-13%	-1%
COc1ccc(-c2noc(-c3ccc(NC(C)c4ccccc4)c([N+](=O)[O-])c3)n2)cc1OC (centres undefined)	?	-11%[10.9 µM]	-21%	22%
CC(=O)Nc1cccc(NC(=O)CSc2ccc(-c3sc(-c4ccccc4)nc3C)nn2)c1	?	-20%[10.9 µM]	7.9µM*	14%
CC(=O)c1ccc(S(=O)(=O)Nc2cccc(-c3ccc(N4CCCC4)nn3)c2)cc1	?	-6%[10.9 µM]	?	-11%
C=C(CC1([C@@H](NP(=O)(c2ccccc2)c2ccccc2)[C@H]2C[C@@H]2CCN(C(=O)OCC)S(=O)(=O)c2ccc(C)cc2)CC1)c1ccccc1	·	-23%	40%	30%
CCc1nnc(NC(=O)c2cccc(OC)c2)s1	5%	-62%	?	13µM*
CCN(CCCNC(=O)c1cc2c(=O)n(C)c3ccccc3c2s1)c1ccccc1	2%	-7%[10.9 µM]	?	-14%
Cc1nnc(SCCn2c(N3CCCC(C)C3)nc3c2c(=O)n(C)c(=O)n3C)s1 (centres undefined)	3%	-93%	6.3µM*	5µM*
Cc1ccc(NC(=O)CSc2c3c(nc4ccccc24)CCCC3)cc1F	?	8%[10.9 µM]	16µM*	?
COc1ccc(CCNC(=O)Cn2cc(C(=O)c3ccccc3)c(=O)c3ccc(C)nc32)cc1OC	-1%	?	6%	2%
Cc1c(C(=O)N2CCCC2)oc2c1-c1nn(CC(=O)NCc3ccccc3F)cc1CC2	-1%	-14%[10.9 µM]	0%	9%
C[C@@]12CCC(=O)C=C1CC[C@@H]1[C@@H]2[C@H](O)C[C@]2(C)[C@@H]1CC[C@]2(O)C(=O)CO	0.079µM*!	-12%[16.8 µM]	·	·
SMILES	IkB sig inh	Peg3 imprint	p53ts 39C kill	p53ts 32C tox
O=C(COc1ccc2c(c1)CCC2)N1CCc2ccccc21	?	-35%	?	13µM*
OC[C@H]1O[C@@H](n2cnc3c(NCc4ccco4)ncnc32)[C@H](O)[C@@H]1O	·	-7%	?	16µM*
O=C(c1cc2ccccc2o1)c1cccs1	0%	-8%	0%	-12%
Cc1ccc(C2=CC(c3ccccc3C)n3c(nc4ccccc43)N2)cc1 (centres undefined)	?	-20%[10.9 µM]	5µM*	?
COc1cc(C)cc2oc(=O)c(CC(=O)NCCc3ccc(Cl)cc3)c(C)c12	?	9%[10.9 µM]	13µM*	-22%
Nc1nc(Cl)nc2c1ncn2[C@@H]1O[C@@H](CO)[C@@H](O)[C@H]1O	?	·	13µM*	16µM*
COCCn1c(=O)c(CCc2ccccc2)nc2cnc(N3CCOCC3)nc21	-2%[11.4 µM]	4µM*	-5%	-4%
COc1cc2c(C=O)c3c4c(cc(OC)c(OC)c4c2cc1OC)CCN3C	·	-19%	16µM*	?
CCCS(=O)(=O)c1ncc(Cl)c(C(=O)Nc2c(C(=O)Nc3ccccc3)oc3ccccc23)n1	?	-39%[10.9 µM]	6.3µM*	?
Cc1ccc(OCCCSc2nc(-c3ccc(C(C)(C)C)cc3)nc3cc(=O)[nH]n23)cc1C	2%	-6%[10.9 µM]	20µM*	?
CS(=O)(=O)c1ccc2nc(NC(=O)c3cccs3)sc2c1	?	-87%	2.5µM*	2.5µM*
Cc1ccc2nc(NC(=O)CSc3[nH]c(=O)ncc3C)sc2c1	2%	-21%[10.9 µM]	?	7%
O=C1C(c2ccncc2)=C(O)c2ccccc21	?	?	6.3µM*	3.2µM*
COc1ccc(/C=C/C(=O)c2ccc(C)s2)cc1	·	-5%	21%	32µM*
CCOc1ccc(NC(=O)Cn2c(=O)n(CCCC(=O)NCCc3ccc(Cl)cc3)c(=O)c3ccccc32)cc1	-1%	-14%[10.9 µM]	?	13%
CCOC(=O)C1CCN(S(=O)(=O)c2cc(-c3onc(C)c3C)ccc2OC)CC1	1%	6%[10.9 µM]	-25%	5%
Cc1ccc2cc3cc(C(=O)N(C)c4ccccc4C)oc3nc2c1	-2%	-19%[10.9 µM]	10µM*	?
Cc1cccc2c1-c1sc(C(=O)Nc3ccccc3C(N)=O)cc1CO2	?	-36%[10.9 µM]	13µM*	?
COc1cc(NC(=O)CSc2ccc(-c3sc(-c4ccccc4)nc3C)nn2)cc(OC)c1	7%	-19%[10.9 µM]	-9%	-2%
COC(=O)c1c(NC(=O)c2cc3nc(-c4ccc(OC)cc4)cc(C(F)(F)F)n3n2)sc2c1CCCC2	2%	-11%[10.9 µM]	-12%	5%
COc1ccccc1OCCSc1nc(-c2ccc(C(C)(C)C)cc2)nc2cc(=O)[nH]n12	?	-3%[10.9 µM]	56%	36%
Cc1ccc(C)c(-c2csc(-c3c(N)c(C(=O)c4ccc5c(c4)OCO5)n4ccccc34)n2)c1	?	-15%[10.9 µM]	-6%	8%
CN(C)c1ccc(-c2nc(NCCc3cnc[nH]3)c3ccccc3n2)cc1	-8%[11.4 µM]	-25%	5µM*	5µM*
CCCCNC(=O)Cn1ncc2c(C)n(Cc3cccc(Cl)c3)c(C)c2c1=O	?	-6%[10.9 µM]	-19%	-1%
COc1ccc(-c2cnn(-c3ccccc3)c2N)cc1OC	?	-12%	13%	18%
Cc1ccccc1C(=O)Nc1cccc(N)c1	5%	-19%	2%	-1%
COc1ccc(CCC(=O)Nc2ccc(-c3noc(-c4ccc(OC)c(OC)c4)n3)cc2)cc1	0%	-22%	-3%	-13%
